The supplement of paper PMC11634586
Counter-ions that a name gives are not always drawn. A number with no mark means an inactive call.

What follows are compounds tested on NCI-H1688 (assay: inhibition of cell viability relative to untreated control (fraction); higher = stronger growth inhibition, active = 0.5 or more). Conditions: 30 µM; 24 h.
Experimental: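 Natural product library (TargetMol, 640 compounds) screened on NCI-H1688 SCLC cells at 30 µM for 24 h; viability by CCK-8 absorbance at 450 nm, normalised to untreated control and expressed as inhibition rate (fraction). Compounds with >50% reduction in viability were selected as hits.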

SMILES	inhibition of cell viability
COC(=O)[C@H]1[C@H]2C[C@@H]3c4[nH]c5cc(OC)ccc5c4CCN3C[C@H]2C[C@@H](OC(=O)c2cc(OC)c(OC)c(OC)c2)[C@@H]1OC [Reserpine]	0.981 (active)
COC(=O)c1ccc(O)c(OC)c1 [Methyl Vanillate]	-0.221
COc1cc2c(cc1OC)[C@@H]1Cc3ccc(OC)c(OC)c3CN1CC2 [Rotundine, TETRAHYDROPALMATINE HYDROCHLORIDE]	-0.254
COc1ccc(-c2coc3cc(O)cc(O)c3c2=O)cc1 [Biochanin A]	-0.0526
C[C@H]1[C@H](C)CC[C@]2(C(=O)O[C@@H]3O[C@H](CO[C@@H]4O[C@H](CO)[C@@H](O[C@@H]5O[C@H](C)[C@H](O)[C@@H](O)[C@H]5O)[C@H](O)[C@H]4O)[C@@H](O)[C@H](O)[C@H]3O)CC[C@]3(C)C(=CC[C@@H]4[C@@]5(C)C[C@@H](O)[C@H](O)[C@@](C)(CO)[C@@H]5CC[C@]43C)[C@H]12 [Asiaticoside]	0.145
N[C@H]1C(O)O[C@H](CO)[C@@H](O)[C@@H]1O (stereo not given in full) [Glucosamine sulfate]	0.381
O=C(O)/C=C/c1ccc(O)cc1 [p-Coumaric acid]	0.0191
C[C@H]1[C@@H](O)O[C@@H]2O[C@@]3(C)CC[C@H]4[C@H](C)CC[C@@H]1[C@@]24OO3 [Dihydroartemisinin]	0.644 (active)
OC1OC[C@@H](O)[C@@H](O)[C@@H]1O (stereo partly drawn) [D(-)-Arabinose]	0.0239
CC(=O)O[C@@]12CO[C@@H]1C[C@H](O)[C@@]1(C)C(=O)[C@H](O)C3=C(C)[C@@H](OC(=O)[C@H](O)[C@@H](NC(=O)OC(C)(C)C)c4ccccc4)C[C@@](O)([C@@H](OC(=O)c4ccccc4)[C@H]21)C3(C)C [Docetaxel trihydrate]	0.635 (active)
CC(C)=CC[C@@H](O)C1=CC(=O)c2c(O)ccc(O)c2C1=O [Shikonin]	0.956 (active)
C=C1CC[C@@H]2[C@](C)(CO)[C@H](O)CC[C@@]2(C)[C@@H]1C/C=C1/C(=O)OC[C@H]1O [Andrographolide]	0.853 (active)
C[C@H]1[C@H](C)CC[C@]2(C(=O)O)CC[C@]3(C)C(=CC[C@@H]4[C@@]5(C)C[C@@H](O)[C@H](O)[C@@](C)(CO)[C@@H]5CC[C@]43C)[C@H]12 [Asiatic acid]	0.00351
Oc1cc2c(cc1O)[C@@H]1c3ccc(O)c(O)c3OC[C@]1(O)C2 [Hematoxylin]	0.0369
CC1(C)C2CCC1(C)C(O)C2 (stereo not given) [Borneol]	0.16
O=c1cc(-c2ccc(O)c(O)c2)oc2cc(O[C@@H]3O[C@H](CO)[C@@H](O)[C@H](O)[C@H]3O)cc(O)c12 [Cynaroside]	0.705 (active)
OC[C@H]1O[C@@H](Oc2ccc(O)cc2)[C@H](O)[C@@H](O)[C@@H]1O [Arbutin]	-0.263
COc1cc(O)c2c(c1)C(=O)c1cc(C)cc(O)c1C2=O [Rheochrysidin]	0.0809
OC[C@@H](O)[C@@H](O)[C@H](O)[C@H](O)CO [D-Mannitol]	-0.179
COc1ccc2cc1Oc1ccc(cc1)C[C@H]1c3cc(c(OC)cc3CCN1C)Oc1c(O)c(OC)cc3c1[C@H](C2)N(C)CC3 [(+)-Fangchinoline]	0.984 (active)

SMILES	inhibition of cell viability
CC1=C(/C=C/C(C)=C/C=C/C(C)=C/C(=O)O)C(C)(C)CCC1 [Tretinoin]	0.00396
OCc1c[nH]c2ccccc12 [Indole-3-carbinol]	0.0235
C[N+](C)(C)CC(=O)O [Betaine hydrochloride]	-0.247
O=c1ccc2ccccc2o1 [Coumarin]	-0.151
Cc1cc(O)cc(O[C@@H]2O[C@H](CO)[C@@H](O)[C@H](O)[C@H]2O)c1 [Orcinol glucoside]	0.0244
COc1cc(C[C@H]2C(=O)OC[C@@H]2Cc2ccc(OC)c(OC)c2)ccc1O [Arctigenin]	0.431
OC[C@H]1O[C@@](CO)(O[C@H]2O[C@H](CO)[C@@H](O)[C@H](O)[C@H]2O)[C@@H](O[C@H]2O[C@H](CO)[C@@H](O)[C@H](O)[C@H]2O)[C@@H]1O [Melezitose]	-0.0856
N[C@@H](CCC(=O)N[C@@H](CS)C(=O)NCC(=O)O)C(=O)O [Glutathione]	-0.00752
C[C@@H]1[C@H](O)[C@@H](C)/C=C/C=C/C=C/C=C/C=C/C=C/C=C/[C@H](O[C@@H]2O[C@H](C)[C@@H](O)[C@H](N)[C@@H]2O)C[C@@H]2O[C@](O)(C[C@@H](O)C[C@@H](O)[C@H](O)CC[C@@H](O)C[C@@H](O)CC(=O)O[C@H]1C)C[C@H](O)[C@H]2C(=O)O [Amphotericin B]	0.0269
O=C(O)CCCC[C@@H]1SC[C@@H]2NC(=O)N[C@@H]21 [D-Biotin]	-0.0414
COc1ccc2c(C)cc(=O)oc2c1 [7-Methoxy-4-methylcoumarin]	-0.298
CCCCCCCCCC[C@H](C(=O)O)[C@]1(C(=O)O)CCC(=O)O1 [Spiculisporic Acid]	0.104
Cn1c(=O)c2c(ncn2CC(=O)O)n(C)c1=O [Theophylline-7-acetic acid]	-0.159
CC1(C)CCCC2(C)OC(=O)C=C12 (stereo not given) [Dihydroactinidiolide]	0.194
O=c1c(O)c(-c2ccccc2)oc2ccccc12 [3-Hydroxyflavone]	0.587 (active)
O=C1c2cccc(O)c2C(=O)c2c(O)cc(CO)cc21 [Aloe-emodin]	0.373
COc1cc(C=O)ccc1OC(C)=O [Acetylvanillin]	-0.295
O=C(CCc1ccc(O)cc1)c1c(O)cc(O)cc1O [Phloretin]	-0.0149
CCc1c2c(nc3ccc(OC(=O)N4CCC(N5CCCCC5)CC4)cc13)-c1cc3c(c(=O)n1C2)COC(=O)[C@]3(O)CC [Irinotecan]	0.684 (active)
C=C(C)[C@@H]1CC[C@]2(C)CC[C@]3(C)[C@H](CC[C@@H]4[C@@]5(C)CC[C@H](O)C(C)(C)[C@@H]5CC[C@]43C)[C@@H]12 [Lupeol]	0.287
